Screen size: about 410,000 compounds; about 5,000 (1.2%) were called active. About 13% were inconclusive and are not listed. Calls follow the shape of the dose curve; as a rule, active = well fitted inhibition curve with a large enough effect; inconclusive = small, poorly fitted or top-dose-only effect; inactive = no such curve, though single readings can be large or run the other way. Shown is part of a subset that was picked to be rich in actives. Where a call stands in place of a potency, no number is given.
Assay: qHTS for Inhibitors of TGF-b; also: nearly all actives have a fitted effect of over 65% in size
Settings: HepG2 CAGA-GFP TGF-b/SMAD3 reporter, GFP fluorescence, 18 h, TGF-beta stimulated, 500 pg/mL final; series mostly up to 46.1 µM
Summary of the method: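 Per well, imaged GFP fluorescence of HEPG2 CAGA-GFP cells gives the signal; cells get compound, then TGF-beta (500 pg/mL final), 18 h at 37 degrees C; %Activity versus -TGF-beta and +DMSO controls.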
With `CCOC(=O)c1c(C)[nH]c(CCC(=O)Nc2ccc(OC)c(OC)c2)c1C` the Potency was “inactive”.
With `O=C(N/N=C\c1cccnc1)c1cc(-c2ccccc2)nc2c(Cl)cccc12` the Potency was “inactive”.
With `COc1cc(NC(=O)c2nc3ccccc3nc2C)cc(OC)c1OC` the Potency was “inactive”.
For `COc1ccc(-c2cnc(SCCNC(=O)c3ccc4c(c3)OCO4)[nH]2)cc1`, the Potency was “inactive”.
With `CC(C)c1ccc(NC(=O)CN(C)S(=O)(=O)c2ccc3c(c2)c(=O)n(C)c(=O)n3C)cc1` the Potency was “inactive”.
For `CCc1ccc(CNC(=O)c2cc3cc4ccc(OC)cc4nc3o2)cc1`, the Potency was “inactive”.
With `CCOC(=O)c1ccc(NC(=O)CC2C(=O)N(c3ccccc3)C(=O)N2Cc2cccs2)cc1` (configuration not stated) the Potency was “inactive”.
For `Cc1ccc(-c2noc(-c3nnn(-c4cccc(C(F)(F)F)c4)c3N)n2)cc1`, the Potency was “inactive”.
With `COC(=O)CCc1ccccc1S(=O)(=O)N(CCC(=O)OC)Cc1ccccc1` the Potency was “inactive”.
For `Cc1ccc(C)c(NC(CC(=O)c2ccccc2)C(=O)OCC(=O)c2cccs2)c1` (configuration not stated), the Potency was “inactive”.
In the case of `Cc1cccc(NC(=O)Cn2c(C(F)(F)F)nc3ccccc32)c1C`, the Potency is reported as “inactive”.
In the case of `O=[N+]([O-])c1ccc(S(=O)(=O)N2CCN(c3nc(-c4ccccc4)nc4ccccc34)CC2)cc1`, the Potency is reported as “inactive”.
In the case of `O=C(CCl)Nc1ccc(Sc2ccc(NC(=O)CCl)cc2)cc1`, the Potency is reported as 10 µM (active).
For `COc1cc(NC(=O)c2noc3c2CSc2ccccc2-3)cc(OC)c1OC`, the Potency was “inactive”.
For `CC1(C(=O)Nc2cccc3c2CCCC3)CCN1C(=O)C1(c2ccccc2)CC1` (configuration not stated), the Potency was “inactive”.
In the case of `Cc1c(-c2cccc(NC(=O)C(C)(C)C)c2)nc2ncccn12`, the Potency is reported as “inactive”.
With `NC(c1ccccc1)c1csc(NC(=O)Nc2cccc(C(F)(F)F)c2)n1` (configuration not stated) the Potency was 12.6 µM (active).
In the case of `Cc1nc(N2CCOCC2)c2c(C(=O)NCc3cccc(Cl)c3)c(C)oc2n1`, the Potency is reported as “inactive”.
For `Cc1cc(C)n(C(=O)CCNC(=O)c2ccccc2Cl)n1`, the Potency was “inactive”.
In the case of `COc1ccc(CN2CCCC(N3CCc4ccccc4C3)C2)c(O)c1` (configuration not stated), the Potency is reported as “inactive”.
In the case of `CCCCS(=O)(=O)c1oc(-c2cccs2)nc1S(=O)(=O)c1ccccc1`, the Potency is reported as 3.16 µM (active).
For `COc1ccc(NC(=O)CCNS(=O)(=O)c2ccc3c(c2)CCCC(=O)N3)cc1Cl`, the Potency was “inactive”.
For `COc1ccc(-c2csc(NC3OC(=O)c4ccccc43)n2)cc1` (configuration not stated), the Potency was 10 µM (active).
With `O=C(OCC(=O)N1CCN(C(=O)c2ccco2)CC1)c1cccc(O)c1` the Potency was “inactive”.
With `CCN(CC)S(=O)(=O)c1ccc(N2CCOCC2)c(NC(=O)c2ccc(=O)n(C)n2)c1` the Potency was “inactive”.
For `COc1ccc(Cl)cc1NC(=O)C(C)Sc1nc2c(c(=O)[nH]1)CCCC2` (configuration not stated), the Potency was “inactive”.
With `Cc1ccc(CN2CCC(CNC(=O)c3cnn(-c4ccc(C)cc4)c3C3CCN(C(=O)OC(C)(C)C)CC3)CC2)cc1` the Potency was “inactive”.

Source: PubChem BioAssay AID588855 (National Center for Advancing Translational Sciences (NCATS), 2011)
Potency is read from the fitted curve at half-maximal effect.
